From PubChem BioAssay (NCATS)
Records with an inconclusive call do not appear. Activity calls are given as the source filed them. The call rests on the fitted dose curve; in most records, active means well fitted inhibition curve with a large enough effect; inconclusive means small, poorly fitted or top-dose-only effect; inactive means flat fitted curve, though single readings scatter.

How the values were obtained:
Assay in all cases: Cytotoxic Profiling of Annotated Libraries Using Quantitative High-Throughput Screening (AID 1296008); further: nearly all actives have a fitted effect of over 60% in size
Settings in all cases: Five cell lines viability, CellTiter-Glo ATP luminescence, 48-72 h; max response: stronger effect = lower value
CRL-7250 = system: CRL-7250
Summary of the method: (§1)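 Cells exposed to compounds for 48 or 72 hr at 37 degrees Celsius. Viability read as ATP-coupled luminescence with CellTiter-Glo after 10 min at room temperature.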

HEK293 = system: HEK293
Summary of the method: as §1

HaCat = system: HaCat
Summary of the method: as §1

KB-3-1 = system: KB-3-1
Summary of the method: as §1

NIH3T3 = system: NIH3T3
Summary of the method: as §1
On the % scale 0 is the no-effect control and ±100 the full control effect; potency means the concentration at half of the fitted maximal effect.

CC(C)c1ccc2c(c1)C(O)CC1C(C)(C(=O)O)CCCC21C (stereo not given)
inactive: max response (CRL-7250) -4.34% | max response (HEK293) 2.95% | outcome (HaCat) | max response (KB-3-1) -15.9% | max response (NIH3T3) -2.12%

CC1=C(C(=O)OC2OC(COC3OC(CO)C(O)C(O)C3O)C(O)C(O)C2O)C(C)(C)CCC1 (stereo not given)
inactive: max response (CRL-7250) -6.15% | max response (HEK293) 1.47% | outcome (HaCat) | outcome (KB-3-1) | max response (NIH3T3) 0.403%

COC(=O)C1=COC(OC2OC(CO)C(O)C(O)C2O)C2C(C)C(OC(=O)/C=C/c3ccc(O)cc3)C(O)C12 (stereo not given)
inactive: max response (CRL-7250) 0.486% | max response (HEK293) -0.112% | outcome (HaCat) | max response (KB-3-1) 1.09% | max response (NIH3T3) -1.55%

Cc1ncc(NC(=O)c2ccc(CN3CCN(C)CC3)c(C(F)(F)F)c2)cc1Nc1nccc(-c2cccnc2)n1
inactive: max response (CRL-7250) -2.29% | outcome (HaCat) | max response (KB-3-1) 8.35% | max response (NIH3T3) 1.55%
active: Potency (HEK293) 16.4 µM

C=C(C(=O)OC)[C@]12O[C@@](C)(CC[C@@]3(O)/C(=C\C)C(=O)O[C@]3(C)C[C@@H]1OC(=O)C(CO)CN1CCCC1C(=O)O)CC2=O (stereo not given in full)
inactive: outcome (CRL-7250) | max response (HEK293) -8.55% | outcome (HaCat) | outcome (KB-3-1) | outcome (NIH3T3)

CC(=O)O[C@@H]1C(=O)C(C)=C(CCC(C)CC(=O)O)[C@@]2(C)CCCC(C)(C)C12 (stereo not given in full)
inactive: outcome (CRL-7250) | max response (HEK293) 0.534% | max response (HaCat) -6.8% | max response (KB-3-1) -5.14% | outcome (NIH3T3)

CC1(C)CC=C(c2cnc3ccccc3c2)c2cc(C(=O)Nc3ccc(C(=O)O)cc3)ccc21
inactive: outcome (CRL-7250) | max response (HEK293) 2.92% | outcome (HaCat) | outcome (KB-3-1) | max response (NIH3T3) -2.18%

COCCN1CCC(C(=O)NO)(S(=O)(=O)c2ccc(Oc3ccc(OC(F)(F)F)cc3)cc2)CC1
inactive: max response (CRL-7250) -0.582% | max response (HEK293) -3.44% | outcome (HaCat) | outcome (KB-3-1) | outcome (NIH3T3)

C=CC(C)(C)C12Nc3c(ccc4c3OC(C)(C)C=C4)C1(O)CC1C(=O)N3CCCC3C(=O)N12 (stereo not given)
inactive: max response (CRL-7250) 0.0002% | max response (HEK293) -7.42% | outcome (HaCat) | outcome (KB-3-1) | outcome (NIH3T3)

COc1cc(C(CO)C(OC2OC(CO)C(O)C(O)C2O)c2ccc(O)c(OC)c2)ccc1O (stereo not given)
inactive: outcome (CRL-7250) | max response (HEK293) -2.64% | outcome (HaCat) | max response (KB-3-1) 3.11% | outcome (NIH3T3)

COc1cncc(C#Cc2ccccn2)c1
inactive: max response (CRL-7250) 4.39% | max response (HEK293) 2.17% | outcome (HaCat) | max response (KB-3-1) -1.99% | max response (NIH3T3) -3.14%

COc1ccc(/C=C/C(N)=O)cc1OC
inactive: outcome (CRL-7250) | max response (HEK293) 3.65% | outcome (HaCat) | outcome (KB-3-1) | max response (NIH3T3) 3.68%

COC(=O)CCC1(C)C(C(C)(C)O)C(O)CC2(C)Oc3c(C)c4c(c(OC)c3CC21)C(=O)OC4 (stereo not given)
inactive: max response (CRL-7250) -9.47% | outcome (HEK293) | max response (HaCat) -0.542% | max response (KB-3-1) 5% | max response (NIH3T3) -1.25%

CC1CC(=O)C2=C(O1)OC1(C)CCC3C(C)(C)C4OC4C(=O)C3(C)C1C2 (stereo not given)
inactive: outcome (CRL-7250) | max response (HEK293) 1.32% | outcome (HaCat) | outcome (KB-3-1) | max response (NIH3T3) -0.441%

C/C=C(\C)C(=O)OC1CC2C(CC=C3CC(OC4CC(OC)C(OC5CC(OC)C(OC6CC(OC)C(OC7CC(OC)C(OC8CC(OC)C(OC9OC(CO)C(O)C(O)C9O)C(C)O8)C(C)O7)C(C)O6)C(C)O5)C(C)O4)CCC32C)C2(O)CCC(C(C)=O)C12C (stereo not given)
inactive: outcome (CRL-7250) | max response (HEK293) -12.4% | outcome (HaCat) | max response (KB-3-1) 8.92% | outcome (NIH3T3)

CC(=O)OC[C@]12[C@H](OC(C)=O)[C@H](OC(=O)c3ccccc3)[C@@H]3[C@@H](OC(C)=O)[C@]1(OC3(C)C)[C@H](C)C[C@H](OC(=O)c1ccccc1)[C@@H]2OC(=O)c1ccccc1
inactive: outcome (CRL-7250) | max response (HEK293) -0.732% | outcome (HaCat) | max response (KB-3-1) -5.99% | max response (NIH3T3) -7.63%

C[C@@H]1CC[C@]2(C(=O)O)CC[C@]3(C)C(=CCC4[C@@]5(C)C[C@@H](O)[C@H](O)[C@@](C)(CO)C5CC[C@]43C)C2[C@H]1C (stereo not given in full)
inactive: max response (CRL-7250) -10.8% | max response (HEK293) 4.76% | outcome (HaCat) | max response (KB-3-1) 3.75% | outcome (NIH3T3)
